Records with an inconclusive call do not appear. Some compounds were tested as several samples or in several runs, with calls that do not always agree. Activity calls are given as the source filed them. How the source made its calls, unless noted: active means hit-call score of the fitted dose curve at least 0.9, where 1 is the maximum; inactive means score below 0.9.

We go through six compounds from PubChem BioAssay (EPA / NIEHS).

Assay [1] is described as follows: BSK_LPS_PGE2: BioMAP Diversity Plus: LPS Assay for Prostaglandin E2 (PGE2) Biomarker Activity (AID 2283082).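 On AC50: secreted prostaglandin E2 measured by ELISA in LPS-stimulated co-culture.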 Particulars: primary human HUVEC with PBMC; actives raise or lower the signal. In short, it runs like this:
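LPS-activated HUVEC/PBMC co-culture; cmpd dosed, 24 h; PGE2 by ELISA; bidirectional fit vs DMSO; SRB (0.1%, TCA-fixed, 560 nm) in parallel plates for overt cytotox.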

Read-out in assay [2]: Macrophage colony-stimulating factor (MCSF), CSF1 (gene 1435)
Briefly: BSK_LPS_MCSF: BioMAP Diversity Plus: LPS Assay for Macrophage colony-stimulating factor (MCSF) Biomarker Activity (AID 2283083). The note with it: primary human HUVEC with PBMC; actives raise or lower the signal. The method, boiled down: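 Bidirectional fit versus DMSO of ELISA-measured M-CSF in co-cultured human umbilical vein endothelial cells and PBMC, sampled 24 h after dosing.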

Read-out in assay [3]: Tissue Factor, F3 (gene 2152)
Description: BSK_LPS_TissueFactor: BioMAP Diversity Plus: LPS Assay for Tissue Factor Biomarker Activity (AID 2283084). Particulars: primary human HUVEC with PBMC; actives raise or lower the signal. The method, boiled down:
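Read-out: CD142 ELISA, 24 h. System: LPS-driven human endothelial/PBMC co-culture. Analysis: up- or down-signal fitted against DMSO.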

Read-out in assay [4]: Tumor necrosis factor (Homo sapiens) (UniProt P01375)
Briefly: BSK_LPS_TNFa: BioMAP Diversity Plus: LPS Assay for Tumour Necrosis Factor alpha (TNFa) Biomarker Activity (AID 2283085). The note with it: primary human HUVEC with PBMC; actives raise or lower the signal. The method, boiled down: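 Read-out is ELISA of TNFa in primary human endothelial cell–PBMC co-cultures at 24 h after compound. Activity in either direction was fitted against DMSO.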

Read-out in assay [5]: Vascular cell adhesion molecule 1 (VCAM1), VCAM1 (gene 7412)
Briefly: BSK_LPS_VCAM1: BioMAP Diversity Plus: LPS Assay for Vascular cell adhesion molecule 1 (VCAM1) Biomarker Activity (AID 2283086). The note with it: primary human HUVEC with PBMC; actives raise or lower the signal. The method, boiled down:
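HUVEC + PBMC co-culture, LPS system; compound 24 h; VCAM-1 by ELISA; bidirectional fit vs DMSO control; parallel SRB (0.1%, TCA-fixed, 560 nm) for cytotoxicity.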

Read-out in assay [6]: CD40, CD40 (gene 958)
Briefly: BSK_SAg_CD40: BioMAP Diversity Plus: SAg Assay for CD40 Biomarker Activity (AID 2283088). The note with it: primary human HUVEC with PBMC; actives raise or lower the signal. In short, it runs like this:
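Endpoint derived by fitting increases or decreases versus DMSO controls. CD40 is detected by fluorescence ELISA in a human vascular co-culture of endothelium and PBMC at 24 h.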

Read-out in assay [7]: CD69, CD69 (gene 969)
Description: BSK_SAg_CD69: BioMAP Diversity Plus: SAg Assay for CD69 Biomarker Activity (AID 2283089).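 On AC50: cell surface CD69 protein quantified by ELISA with fluorescence detection.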 Particulars: primary human HUVEC with PBMC; actives raise or lower the signal. In short, it runs like this: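 ELISA, fluorescence read-out: CD69 on human umbilical vein endothelial cell + PBMC co-culture, 24 h post-dosing. Gain or loss of signal fitted bidirectionally against DMSO baseline.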

Read-out in assay [8]: Monocyte Chemoattractant Protein-1 (MCP1), CCL2 (gene 6347)
Description: BSK_SAg_MCP1: BioMAP Diversity Plus: SAg Assay for Monocyte Chemoattractant Protein-1 (MCP1) Biomarker Activity (AID 2283090). Particulars: primary human HUVEC with PBMC; actives raise or lower the signal. In short, it runs like this: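 MCP-1 levels in the endothelial–PBMC SAg co-culture were quantified by ELISA at 24 h post-dosing; both increases and decreases versus DMSO scored. Cytotoxicity monitored by SRB total protein in parallel cultures.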

Read-out in assay [9]: E-selectin (Homo sapiens) (UniProt P16581)
Briefly: BSK_SAg_Eselectin: BioMAP Diversity Plus: SAg Assay for Eselectin Biomarker Activity (AID 2283091). Particulars: primary human HUVEC with PBMC; actives raise or lower the signal. In short, it runs like this: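 Endpoint values derive from bidirectional fitting relative to DMSO, using ELISA-measured E-selectin in a human vascular co-culture (umbilical vein endothelium plus PBMC) sampled 24 h after dosing.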

Read-out in assay [10]: Monokine induced gamma interferon (MIG), CXCL9 (gene 4283)
Description: BSK_SAg_MIG: BioMAP Diversity Plus: SAg Assay for Monokine induced gamma interferon (MIG) Biomarker Activity (AID 2283092). The note with it: primary human HUVEC with PBMC; actives raise or lower the signal. The method, boiled down:
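ELISA readout of MIG/CXCL9; primary human umbilical vein endothelial cells co-cultured with peripheral blood mononuclear cells; 24 h post-dose; gain/loss fit vs DMSO baseline.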

Read-out in assay [11]: Interleukin-8 (IL8), CXCL8 (gene 3576)
Briefly: BSK_SAg_IL8: BioMAP Diversity Plus: SAg Assay for Interleukin-8 (IL8) Biomarker Activity (AID 2283094). Particulars: primary human HUVEC with PBMC; actives raise or lower the signal. In short, it runs like this: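 ELISA read-out of IL-8 in a primary human vascular co-culture (umbilical vein endothelium plus PBMC), taken 24 h after compound addition. Values derive from bidirectional fits against DMSO negative controls.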

Assay [12] in a line: BSK_SAg_Proliferation: Cell Proliferation Assessment in the BioMAP Diversity Plus: SAg Assay (AID 2283095).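 Further: relative cell number as total protein by SRB absorbance in sub-confluent culture.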 Particulars: primary human HUVEC with PBMC. In short, it runs like this:
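Cells (endothelium plus PBMC, human primary) were dosed with chemical, cultured 96 h, fixed in 10% TCA and stained with 0.1% SRB. Absorbance at 560 nm gave relative protein, fitted bidirectionally relative to DMSO.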

Assay [13] in a line: BSK_SAg_SRB: Viability Assessment in the BioMAP Diversity Plus: SAg Assay (AID 2283096).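 Further: cells read one day after compound addition; hits may be either gain or loss of signal compared with DMSO.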 The note with it: primary human HUVEC with PBMC. In short, it runs like this: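 Total protein by sulforhodamine B staining, 24 h after dosing, in HUVEC–PBMC co-culture; DMSO-referenced bidirectional fitting.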
Assay [14] addresses human CYP19A1, CYP19A1 (gene 1588) (UniProt P11511). Briefly: NVS_ADME_hCYP19A1: NovaScreen (NVS) CYP450-related Enzyme Activity (ADME) Assay for human CYP19A1 (AID 2283098; active means hit-call score of the fitted dose curve at least 0.9, where 1 is the maximum;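 on AC50: potency for inhibitors seen as loss of fluorescent enzyme signal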). The method, boiled down: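 Biochem, cell-free; recombinant enzyme + specific substrate; fluorescence intensity at 0.5 h post-dose; 10 uM duplicate primary, conc. series for actives; acetonitrile = negative control/baseline; positive and negative controls on every plate.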

The nature of assay [15]: BSK_SAg_PBMCCytotoxicity: PBMC Cytotoxicity Assessment in the BioMAP Diversity Plus: SAg Assay (AID 2283093).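 Further: PBMC viability measured as Alamar Blue reduction fluorescence at 546/580 nm; fitted both ways against DMSO so a hit may be loss or gain of signal.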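 On AC50: PBMC superantigen activated with SEB plus TSST-1 one hour after compound addition.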 Particulars: primary human HUVEC with PBMC. The method, boiled down: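 Compound added to 75,000 PBMC/well for 1 h; SEB and TSST-1 then added at 20 ng/mL final each; 90 h incubation; Alamar Blue 6 h; read 546/580 nm ex/em. Activity fitted bidirectionally relative to DMSO baseline.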

Chain of human CYP19A1, CYP19A1 (gene 1588) (P11511 whole entry, looked up): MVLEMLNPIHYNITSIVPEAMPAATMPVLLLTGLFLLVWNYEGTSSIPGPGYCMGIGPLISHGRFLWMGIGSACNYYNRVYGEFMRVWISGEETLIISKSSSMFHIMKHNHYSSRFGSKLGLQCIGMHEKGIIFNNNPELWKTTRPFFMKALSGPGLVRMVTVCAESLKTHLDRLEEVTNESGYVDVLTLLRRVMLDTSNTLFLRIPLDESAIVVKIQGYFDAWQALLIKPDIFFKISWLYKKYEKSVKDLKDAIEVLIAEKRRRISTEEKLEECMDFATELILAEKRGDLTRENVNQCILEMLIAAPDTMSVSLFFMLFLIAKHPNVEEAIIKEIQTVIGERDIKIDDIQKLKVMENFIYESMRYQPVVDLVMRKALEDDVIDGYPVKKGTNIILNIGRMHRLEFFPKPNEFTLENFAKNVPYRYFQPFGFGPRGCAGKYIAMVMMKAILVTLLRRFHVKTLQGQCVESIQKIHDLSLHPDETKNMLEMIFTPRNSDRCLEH
Chain of Tumor necrosis factor (Homo sapiens) (P01375 whole entry, looked up): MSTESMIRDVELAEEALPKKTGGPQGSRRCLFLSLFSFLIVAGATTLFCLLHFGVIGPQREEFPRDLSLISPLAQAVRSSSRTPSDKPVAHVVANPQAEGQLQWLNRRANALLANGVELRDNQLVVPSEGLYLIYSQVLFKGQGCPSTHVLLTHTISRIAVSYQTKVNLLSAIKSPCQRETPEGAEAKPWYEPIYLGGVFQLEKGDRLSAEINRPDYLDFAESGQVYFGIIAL
Chain of E-selectin (Homo sapiens) (P16581 whole entry, looked up): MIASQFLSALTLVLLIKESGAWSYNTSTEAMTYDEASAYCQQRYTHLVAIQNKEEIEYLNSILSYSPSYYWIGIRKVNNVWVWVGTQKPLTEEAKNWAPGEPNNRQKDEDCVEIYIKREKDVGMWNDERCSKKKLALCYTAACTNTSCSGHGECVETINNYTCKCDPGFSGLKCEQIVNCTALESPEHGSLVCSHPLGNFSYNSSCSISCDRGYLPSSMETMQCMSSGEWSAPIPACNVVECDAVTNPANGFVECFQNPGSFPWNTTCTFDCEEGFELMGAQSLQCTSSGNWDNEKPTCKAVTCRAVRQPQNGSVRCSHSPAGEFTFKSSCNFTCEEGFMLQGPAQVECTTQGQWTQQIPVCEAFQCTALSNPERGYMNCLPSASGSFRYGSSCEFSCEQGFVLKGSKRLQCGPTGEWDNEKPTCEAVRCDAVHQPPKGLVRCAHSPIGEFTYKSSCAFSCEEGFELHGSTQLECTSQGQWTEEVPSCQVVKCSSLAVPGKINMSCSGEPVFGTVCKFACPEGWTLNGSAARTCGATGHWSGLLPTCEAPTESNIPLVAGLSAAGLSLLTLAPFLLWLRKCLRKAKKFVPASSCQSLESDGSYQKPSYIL

As for `CCCCCCCCOc1ccc(C(=O)c2ccccc2)c(O)c1`, the result in assay [1], in assay [2], in assay [4], in assay [5], in [7] and in assay [8] was inactive. For the same compound, the result in assay [9], in [10], in assay [11] and in [14] was inactive. The AC50 in assay [3] was 12.6 µM (active); in [6], 30.3 µM (active); in [12] it was 15 µM (active); in assay [13] it was 30.4 µM (active).
As for `O=C1CCC(C2CCCCC2)CC1`, the result in [1], in assay [2], in [3], in [4], in [5] and in assay [6] was inactive. Further, the outcome in assay [7], in [8], in assay [9], in assay [15], in assay [11] and in assay [12] was inactive. Moreover, the result in assay [13] and in assay [14] was inactive. Moreover, the AC50 in assay [14] is 11.6 µM (active).
In the case of `CCCCCCCCCCCCO`, the outcome in [1] was inactive. Besides, the AC50 is 32.2 µM (active) in assay [2]; 19.8 µM (active) in [3]; 29.7 µM (active) in [4]; 19.8 µM (active) in [5]; 31.6 µM (active) in assay [6]; 31 µM (active) in [7]. Also, the AC50 was 30.4 µM (active) in assay [8]; 31.7 µM (active) in [9]; 35.1 µM (active) in assay [15]; 19.8 µM (active) in assay [11]; 30.1 µM (active) in assay [12].
For `CCCCCc1ccc(N)cc1`, the AC50 in [1] was 12 µM (active); in [5], 20 µM (active). The result in [2], in assay [3], in assay [4], in [6], in assay [7] and in assay [8] was inactive. Besides, the outcome in assay [9], in [10], in assay [11], in [12] and in assay [13] was inactive.
Regarding `O=CCCCC=O`, the result in [1], in assay [3], in assay [7], in assay [8], in [10] and in assay [11] was inactive. For the same compound, the result in assay [13] was inactive. Moreover, the AC50 in [2] was 37.3 µM (active); in assay [4], 32.7 µM (active); in [5] it was 33 µM (active); in assay [6] it was 29.8 µM (active); in assay [9], 30.3 µM (active); in assay [12], 32.8 µM (active).
As to `c1ccc2n[nH]nc2c1`, the outcome in assay [1], in [2], in assay [3], in assay [4], in assay [5] and in [6] was inactive. The outcome in assay [7], in assay [8], in assay [9], in assay [10], in assay [15] and in assay [11] was inactive. In addition, the result in assay [12] and in assay [13] was inactive.
